In PubChem BioAssay (EPA / NIEHS):
The source made the active and inactive calls. How the source made its calls: active means hit-call score of the fitted dose curve at least 0.9, where 1 is the maximum; inactive means score below 0.9.

Experiments:
Conditions in all cases: primary human HUVEC with PBMC; actives raise or lower the signal
[1] = read-out: Monocyte Chemoattractant Protein-1 (MCP1), CCL2 (gene 6347); assay: BSK_LPS_MCP1: BioMAP Diversity Plus: LPS Assay for Monocyte Chemoattractant Protein-1 (MCP1) Biomarker Activity (AID 2283081);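 on AC50: secreted MCP-1 protein quantified by ELISA in culture supernatant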
Outline: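 Values derive from bidirectional fitting against DMSO of ELISA-measured MCP-1 in a human primary endothelial and mononuclear cell co-culture, 24 h after chemical addition under LPS activation.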

[2] = BSK_LPS_PGE2: BioMAP Diversity Plus: LPS Assay for Prostaglandin E2 (PGE2) Biomarker Activity (AID 2283082);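 on AC50: secreted prostaglandin E2 measured by ELISA in LPS-stimulated co-culture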
Outline: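 ELISA read-out of PGE2 from human umbilical vein endothelial cells co-cultured with peripheral blood mononuclear cells under LPS, 24 h post-dose. Gain or loss of signal scored relative to DMSO baseline.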

[3] = read-out: Macrophage colony-stimulating factor (MCSF), CSF1 (gene 1435); assay: BSK_LPS_MCSF: BioMAP Diversity Plus: LPS Assay for Macrophage colony-stimulating factor (MCSF) Biomarker Activity (AID 2283083)
Outline: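 Bidirectional fit versus DMSO of ELISA-measured M-CSF in co-cultured human umbilical vein endothelial cells and PBMC, sampled 24 h after dosing.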

[4] = read-out: Tissue Factor, F3 (gene 2152); assay: BSK_LPS_TissueFactor: BioMAP Diversity Plus: LPS Assay for Tissue Factor Biomarker Activity (AID 2283084)
Outline: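 Read-out: CD142 ELISA, 24 h. System: LPS-driven human endothelial/PBMC co-culture. Analysis: up- or down-signal fitted against DMSO.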

[5] = read-out: Tumor necrosis factor (Homo sapiens) (UniProt P01375); assay: BSK_LPS_TNFa: BioMAP Diversity Plus: LPS Assay for Tumour Necrosis Factor alpha (TNFa) Biomarker Activity (AID 2283085);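 on AC50: TNFa protein level quantified by ELISA in the co-culture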
Outline: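 HUVEC/PBMC co-culture, LPS-stimulated; 24 h post-dose; TNFa by ELISA; gain or loss of signal fitted bidirectionally vs DMSO baseline.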

[6] = read-out: Vascular cell adhesion molecule 1 (VCAM1), VCAM1 (gene 7412); assay: BSK_LPS_VCAM1: BioMAP Diversity Plus: LPS Assay for Vascular cell adhesion molecule 1 (VCAM1) Biomarker Activity (AID 2283086)
Outline: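 ELISA read-out of VCAM-1 at 24 h post-dosing in an LPS-driven HUVEC/PBMC primary human co-culture; gain or loss of signal fitted bidirectionally against DMSO baseline. Cytotoxicity tracked in parallel cultures by SRB total-protein staining.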

[7] = read-out: CD38, CD38 (gene 952); assay: BSK_SAg_CD38: BioMAP Diversity Plus: SAg Assay for CD38 Biomarker Activity (AID 2283087)
Outline: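 Measures CD38 on a human endothelial/PBMC co-culture driven by SEB and TSST-1, 24 h after compound exposure, using ELISA with fluorescence detection; DMSO defines baseline for bidirectional curve fitting.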

[8] = read-out: CD40, CD40 (gene 958); assay: BSK_SAg_CD40: BioMAP Diversity Plus: SAg Assay for CD40 Biomarker Activity (AID 2283088)
Outline: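 Endpoint derived by fitting increases or decreases versus DMSO controls. CD40 is detected by fluorescence ELISA in a human vascular co-culture of endothelium and PBMC at 24 h.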

[9] = read-out: CD69, CD69 (gene 969); assay: BSK_SAg_CD69: BioMAP Diversity Plus: SAg Assay for CD69 Biomarker Activity (AID 2283089);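 on AC50: cell surface CD69 protein quantified by ELISA with fluorescence detection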
Outline: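 ELISA, fluorescence read-out: CD69 on human umbilical vein endothelial cell + PBMC co-culture, 24 h post-dosing. Gain or loss of signal fitted bidirectionally against DMSO baseline.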

[10] = read-out: Monocyte Chemoattractant Protein-1 (MCP1), CCL2 (gene 6347); assay: BSK_SAg_MCP1: BioMAP Diversity Plus: SAg Assay for Monocyte Chemoattractant Protein-1 (MCP1) Biomarker Activity (AID 2283090)
Outline: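 Values derive from bidirectional fitting of ELISA-measured MCP1 against DMSO controls. Readings were taken 24 h after dosing human vascular endothelial cells co-cultured with peripheral blood mononuclear cells under superantigen stimulation.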

Measured: AC50

Tumor necrosis factor (Homo sapiens), sequence (P01375 whole entry, looked up): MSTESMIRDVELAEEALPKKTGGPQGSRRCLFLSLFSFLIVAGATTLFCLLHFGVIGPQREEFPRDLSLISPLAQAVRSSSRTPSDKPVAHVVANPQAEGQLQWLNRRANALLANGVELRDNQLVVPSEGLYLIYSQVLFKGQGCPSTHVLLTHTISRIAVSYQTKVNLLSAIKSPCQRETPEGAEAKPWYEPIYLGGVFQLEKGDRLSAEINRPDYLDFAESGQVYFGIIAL

N#Cc1cc(Br)c(O)c(Br)c1
active: [3] 4.08 µM | [7] 31.2 µM | [8] 20 µM | [9] 26.4 µM
inactive: all other assays above

CC(C)Oc1cc(-n2nc(C(C)(C)C)oc2=O)c(Cl)cc1Cl
active: [1] 30.2 µM | [3] 32.7 µM | [5] 35.7 µM | [6] 31.7 µM | [7] 28.7 µM | [9] 30.7 µM | [10] 29.9 µM
inactive: [2] | [4]

Fc1ccc(Oc2ccnc3cc(Cl)cc(Cl)c23)cc1
active: [1] 29.5 µM | [2] 8.77 µM | [3] 18.7 µM | [4] 32.3 µM | [5] 20 µM | [6] 23.2 µM | [7] 25.1 µM | [9] 14.9 µM | [10] 28.2 µM

Oc1ccccc1-c1ccccc1
active: [2] 4.65 µM | [5] 14.8 µM
not listed: [8]
inactive: all other assays above

C#CCOS(=O)OC1CCCCC1Oc1ccc(C(C)(C)C)cc1 (configuration not stated)
inactive: [2] | [5]
active: [1] 20 µM | [3] 15.8 µM | [4] 32.6 µM | [6] 10.1 µM | [7] 5.43 µM | [9] 5.11 µM | [10] 7.84 µM

CON(C)C(=O)Nc1ccc(Cl)c(Cl)c1
active: [2] 6.39 µM | [3] 7.53 µM
not listed: [8]
inactive: all other assays above

CCOc1cc(Oc2ccc(C(F)(F)F)cc2Cl)ccc1[N+](=O)[O-]
active: [3] 5.45 µM | [7] 8.23 µM
not listed: [8]
inactive: all other assays above

Cc1c(F)c(F)c(COC(=O)C2C(/C=C(\Cl)C(F)(F)F)C2(C)C)c(F)c1F (configuration not stated)
active: [3] 12.7 µM | [6] 12 µM | [7] 9.52 µM | [9] 5.53 µM
not listed: [8]
inactive: all other assays above

COc1nc(NC(C)C)nc(NC(C)C)n1
active: [5] 9.63 µM
not listed: [8]
inactive: all other assays above

N#Cc1nn(-c2c(Cl)cc(C(F)(F)F)cc2Cl)c(N)c1S(=O)C(F)(F)F (configuration not stated)
active: [1] 32.4 µM | [3] 20 µM | [5] 5.27 µM | [6] 31.2 µM | [7] 29.7 µM | [9] 25.6 µM | [10] 30 µM
inactive: [2] | [4]

COC(=O)C=C(C)OP(=O)(OC)OC
active: [2] 0.37 µM
not listed: [8]
inactive: all other assays above

CC(C)C1(C)N=C(c2nc3ccccc3cc2C(=O)O)NC1=O (configuration not stated)
active: [3] 2.62 µM
not listed: [8]
inactive: all other assays above

CS/C(C)=N/OC(=O)N(C)SN(C)C(=O)O/N=C(\C)SC
active: [1] 29.9 µM | [3] 28.2 µM | [4] 32.1 µM | [5] 16.2 µM | [6] 24.3 µM | [7] 26.4 µM | [9] 31.7 µM | [10] 30.1 µM
inactive: [2]

CCCCC(CC)COC(=O)c1ccccc1C(=O)OCC(CC)CCCC (configuration not stated)
active: [3] 4.51 µM | [5] 12.3 µM | [7] 7.36 µM | [9] 5.92 µM
not listed: [8]
inactive: all other assays above

COc1nc(C)nc(NC(=O)NS(=O)(=O)c2ccccc2CCC(F)(F)F)n1
not listed: [8]
inactive: all other assays above

COc1cnc(OC)n2nc(NS(=O)(=O)c3c(OCC(F)F)cccc3C(F)(F)F)nc12
not listed: [8]
inactive: all other assays above

COc1nc(C)nc(NC(=O)NS(=O)(=O)c2ccccc2Cl)n1
not listed: [8]
inactive: all other assays above

CNC(=O)ON=CC(C)(C)SC
active: [2] 2.13 µM
not listed: [8]
inactive: all other assays above

CNC(=S)S
active: [1] 20 µM | [2] 8.25 µM | [3] 9.92 µM | [5] 7.49 µM | [6] 12.4 µM | [7] 13.7 µM
inactive: [4] | [9] | [10]

CCCCNC(=O)n1c(NC(=O)OC)nc2ccccc21
active: [6] 22.6 µM
not listed: [8]
inactive: all other assays above

O=C(O)c1nc(Cl)ccc1Cl
not listed: [8]
inactive: all other assays above

CCCCOC(=O)c1ccccc1C(=O)OCCCC
not listed: [8]
inactive: all other assays above

Cc1ccc(-c2c(Cl)nc(C#N)n2S(=O)(=O)N(C)C)cc1
inactive: [4] | [5]
active: [1] 29.6 µM | [2] 30 µM | [3] 31.5 µM | [6] 34 µM | [7] 22.5 µM | [9] 13.9 µM | [10] 24.7 µM

OC(c1ccc(Cl)cc1)(c1cncnc1)c1ccccc1Cl (configuration not stated)
active: [2] 4.99 µM | [5] 10.9 µM | [7] 20 µM | [9] 14.2 µM | [10] 25.5 µM
inactive: [1] | [3] | [4] | [6]

CCOC(=O)CC(SP(=S)(OC)OC)C(=O)OCC (configuration not stated)
not listed: [8]
inactive: all other assays above

CCCC1COC(Cn2cncn2)(c2ccc(Cl)cc2Cl)O1 (configuration not stated)
active: [2] 6.44 µM
not listed: [3] | [8]
inactive: all other assays above

CC1=C(C(=O)Nc2ccccc2)SCCO1
active: [2] 8.8 µM
not listed: [8]
inactive: all other assays above

CCOP(=S)(OCC)SCn1c(=O)oc2cc(Cl)ccc21
inactive: [4] | [9]
active: [1] 25.8 µM | [2] 13.5 µM | [3] 11.1 µM | [5] 12 µM | [6] 13.9 µM | [7] 30.4 µM | [10] 28.4 µM
